Each sequence was assayed against MPHOSPH9 (assay: pooled miR-30 sensor sort-seq; sequence = guide strand). Conditions: shRNA.
Also: reference of the scale not given here.

Sequence	sensor-assay potency score (higher = more potent)
TTGCTTGTGAAAATGAGTCTAT	-0.111
TTTATCAACAAGCTTGTTGATG	-0.498
TTAAAGACACATGACACTCTTC	0.499
TTTGGTGACACATCTGTGGAAG	-0.32
TTACAATGTAGAACAAGTCTAT	0.128
TATTTGTTTAGAAACAAGCTGC	0.128
TTCATCTACAGTGTTGACCGAG	0.377
TTGTTTAGAAACAAGCTGCTTC	0.601
TTGTTGATGAACTTCCAGGTGA	-0.421
TAGATCTTGAACCTCCATCTTC	-0.263
TTGAGCTTCTTTATCATCTGAG	0.656
TAACGTAGGATCTAGAGTCAGG	-0.553

Each sequence was assayed against MPST in the same assay as above. Conditions: shRNA.

Sequence	sensor-assay potency score (higher = more potent)
TTGATGTCCTCGTAGGTCTTGA	-0.443
TCGTAGATCACGACGTGGGTGG	-0.279
TTCTCCTTGATGTCCTCGTAGG	-1.08
TAGGTCTTGATGAAGGCGGGGT	0.122
TCGTAGGTCTTGATGAAGGCGG	-0.615
TGAAGAAACACTCTCTTGGTGA	-0.0211
TTGAGTGAAGAAACACTCTCTT	0.653
TTCTCCTGGAACAGATGGCGGA	-0.871
TGAGTGAAGAAACACTCTCTTG	-1.53
TACCACTCCACCCAGGAGCCAT	-1.23
TCGATGTCGAAGAAAGCGGCGC	-0.934
TTAGACAGGTCCACTTTCTTCT	0.441

These sequences were tested against MPZL1 in the same assay as above. Conditions: shRNA.

Sequence	sensor-assay potency score (higher = more potent)
TTTTCTACGACATAGAGCCTAA	-0.79
ATATTTTCTATGTTGATTGATG	-0.933
TTTTCTATGTTGATTGATGCAT	-0.358
TATTCTCTTAATTCTTTCGGAT	-0.74
TAACTGTGCATATATGACTGGG	-0.763
TTTGACATCACAGATATAGGTG	0.376
TTTCTATGTTGATTGATGCATC	-0.949
TACACCACAGACTCTGACTTGT	0.413
TTTTTCTACGACATAGAGCCTA	-0.173
TTGTGTACCATTTGCCACGAAG	-1.44
TATTTATACATATCCTTTGTAC	-0.807
TTGACATCACAGATATAGGTGC	0.0652

— the OligoGym collection
